# PubChem BioAssay AID493191 (Broad Institute, 2011)
# Hit rate of the full screen: of about 1,300 compounds, about 330 (25%) were called active. How the calls were made is not given here. Not all results are given here. Measured potencies and affinities stand elsewhere.
# Experiment: growth inhibition of MALME3 cells – cell-based, CellTiter-Glo, cherry-picked, orthogonal assay for MITF inhibitor project, dose response (AID 493191)
# Settings: MALME3 melanoma viability, CellTiter-Glo luminescence, 24 h; series mostly up to 35 µM
row,Compound,outcome
1,Cc1ccc(C(=O)Nc2ccccc2Cl)cc1,inactive
2,Cc1ccc(OCCCCN2CCCCC2)c(Br)c1,inactive
3,COc1ccc(Br)cc1C(C[N+](=O)[O-])c1c(N)n(C)c(=O)n(C)c1=O (stereo unspecified),inactive
4,CN(C)CCCN(C(=O)c1ccc(Cl)s1)c1nc2cc3c(cc2s1)OCO3,inactive
5,Cc1ccc2nc(NC(=O)CCCC(=O)O)sc2c1,inactive
6,CN(Cc1ccccc1)C1=CC(=[N+]2CCCC2)CC(C)(C)C1,inactive
7,CN(C)c1cc[n+](CC(=O)c2ccc(-c3ccccc3)cc2)cc1,inactive
8,CN(CC(=O)N1CCCCCC1)S(=O)(=O)c1ccccc1,inactive
9,CCN(CC)Cc1c(O)ccc2c1O/C(=C\C=C\c1ccccc1)C2=O,inactive
10,Cc1cc(C)c2ccc(N)nc2c1O,inactive
11,CN(C)c1ccc(/C=C/c2cccc[n+]2[O-])cc1,inactive
12,O=C(CCl)Nc1cn(-c2ccccc2)nc1-c1ccccc1,inactive
13,Cc1nn2c(N)c(-c3ccccc3)cnc2c1-c1ccccc1,inactive
14,Brc1ccc(-c2cn3cccnc3n2)cc1,inactive
15,CC1CCCC(C)N1CCCNC(=O)c1cc2c(s1)-c1ccccc1OC2 (stereo unspecified),inactive
16,O=C(/C=C\Nc1ccc2c(c1)OCO2)c1ccccn1,inactive
17,O=[N+]([O-])c1ccc(/C=N/Nc2ccnc3cc(Cl)ccc23)o1,inactive
18,CC1CN(N=Cc2ccc([N+](=O)[O-])o2)C(=N)O1 (stereo unspecified),inactive
19,CCN(CC)S(=O)(=O)c1cccc(C(=O)N/N=C/c2ccc([N+](=O)[O-])o2)c1,inactive
20,CC(C)C(NC(=O)OCc1ccccc1)C(=O)OCC(=O)N1CCCCC1 (stereo unspecified),inactive
21,O=C(NC(=S)NCc1ccccc1)c1ccccc1,inactive
22,CCOc1ccc(-n2c(O)c(/C=N/Nc3nc(C)cc(C)n3)c3ccccc3c2=O)cc1,inactive
23,COc1ccc(Nc2oc(-c3ccc(OC)cc3)nc2C#N)cc1,inactive
24,O=C(N/N=C/c1ccccc1)c1ccco1,inactive

row,Compound,outcome
1,Cc1cc(C(=O)N/N=C/c2ccc([N+](=O)[O-])o2)c(C)o1,inactive
2,CC1CCN(C(=O)c2cc3ccccc3o2)CC1,inactive
3,O=C(Nc1nc2ccccc2s1)Nc1ccc(F)cc1F,inactive
4,O=C(Nc1cnc2ccccn2c1=O)c1ccc(F)cc1,inactive
5,O=C(N/N=C/c1cccc(Oc2ccc([N+](=O)[O-])cc2[N+](=O)[O-])c1)c1cncc(Br)c1,inactive
6,COc1cccc(/C=N/Nc2nc3ccccc3[nH]2)c1OC,inactive
7,C[C@H]1CCC[C@]2(C)C[C@H]3OC(=O)C(CN4CCCCCC4)[C@H]3C=C12 (stereo partly specified),inactive
8,O=C(COC(=O)C1=COCCO1)Nc1c(F)cccc1F,inactive
9,COc1cc(NC(=O)COc2cc(O)c3c(c2)OC(C)(C)CC3=O)cc(OC)c1OC,inactive
10,O=C(Nc1ccccc1Cl)Nc1cccc2cccnc12,inactive
11,Oc1ccccc1/C=N/Nc1cccc2cccnc12,inactive
12,O=C(N/N=C/c1cc(Br)ccc1O)c1ccncc1,inactive
13,O=C(CCCCC(=O)NN=Cc1ccccc1O)NN=Cc1ccccc1O,inactive
14,Cn1cccc1-c1cc(C(=O)N/N=C/c2cc(Br)ccc2O)[nH]n1,inactive
15,Cc1nc(NC(=O)C2CC2)sc1C(=O)Nc1ccccc1Cl,inactive
16,COc1ccc(C(=O)/C=C(\C)Nc2ccc3c(c2)OCO3)cc1,inactive
17,COc1cc(C2C(C#N)=C(N)Oc3cc4c(cc32)OCO4)cc(OC)c1OC (stereo unspecified),inactive
18,O=C(Nc1nnc(Cc2ccccc2)s1)c1ccccc1,inactive
19,CCOc1ccc(NC(=O)Nc2cccc(C(=O)O)c2)cc1,inactive
20,CN(C)c1ccc(-n2cccc2/C=C/[N+](=O)[O-])cc1,inactive
21,Cc1cc(Cl)ccc1NC(=O)c1ccc2c(c1)OCO2,inactive
22,Cc1ccc(OCC(=O)Nc2cccc(C)n2)c(C)c1,inactive
23,CCN1CCN(c2ccc(S(=O)(=O)N3CCOCC3)cc2NC(=O)/C=C/c2ccc([N+](=O)[O-])cc2)CC1,inactive
24,COc1cccc(/C=C/C(=O)c2ccc3c(c2)OCCO3)c1OC,inactive

row,Compound,outcome
1,O=[N+]([O-])c1cc(S(=O)(=O)N2CCCCCC2)ccc1F,inactive
2,COc1ccc(/C=C/C(=O)NC(=S)N2CCN(c3ccccc3OC)CC2)cc1,inactive
3,CN(C)CCNc1ccc2nnn3c4ccc(O)cc4c(=O)c1c23,inactive
4,N=C1C(c2nc3ccccc3[nH]2)=C(O)CN1C1CCCCC1,inactive
5,COc1ccc(C(=O)NCCSc2ccccc2C)cc1,inactive
6,COc1ccc(/C=C2\Sc3ccc(C(=O)NCCN4CCCCCC4)cc3N(C)C2=O)cc1,inactive
7,O=C(NCCSc1ccccc1)c1ccccc1F,inactive
8,CN(C)CCCNc1nc2sc3c(c2c(=O)n1CCc1ccccc1)CCCCC3,inactive
9,CC(C)(C)c1ccc(-c2cn(-c3ccc(Br)cc3)c3[n+]2CCCS3)cc1,inactive
10,OCc1ccc(N=Nc2ccccc2)cc1,inactive
11,Oc1c(CN2CCCC2)cc(COCc2ccccc2)c2cccnc12,inactive
12,CN(C)C1CCN(Cc2cc(COCc3ccccc3)c3cccnc3c2O)C1 (stereo unspecified),inactive
13,COc1cccc(CNc2nc3ccccc3n2C)c1O,inactive
14,COC(=O)c1c(NC(=O)c2nc3ccccc3s2)sc2c1CC(C)(C)NC2(C)C,inactive
15,O=C1c2ccccc2CN1c1ccccc1,inactive
16,CC(=O)Nc1ccc2c(c1)ncn2-c1ccccc1,inactive
17,O=C(NCc1csc(-c2cccs2)n1)C1CCC1,inactive
18,C/C(=N\NC(=O)C(C)Oc1ccc([N+](=O)[O-])cc1)c1ccccn1 (stereo unspecified),inactive
19,CC(=O)N(C1CC(C)C(C#N)(C#N)C1(C#N)C#N)N(C)C (stereo unspecified),inactive
20,COc1ccccc1N1C(=O)N(C(C)=O)C2C1Nc1ccccc1N2C (stereo unspecified),inactive
21,N#Cc1cnc2sc3ccccc3n2c1=N,inactive
22,Cc1c(/C=C/C(=O)c2ccc(Cl)s2)cnn1C,inactive
23,Cc1c(C=O)c2cc(OCc3ccccc3)ccc2n1C,inactive
24,N#C/C(=C\C=C\c1ccccc1[N+](=O)[O-])C(=O)NC1CCCCC1,inactive

row,Compound,outcome
1,N#C/C(=C\C=C\c1ccccc1[N+](=O)[O-])C(=O)NCc1ccccc1,inactive
2,Nc1ncnc(Sc2ncccn2)c1[N+](=O)[O-],inactive
3,CC(C)C(=O)Nc1ccc2nn(-c3ccc(F)cc3)nc2c1,inactive
4,CS(=O)(=O)N1CCN(c2nc3ccc(Cl)cc3s2)CC1,inactive
5,CCCN1CCC(NCc2cn(C)nc2-c2ccc(Oc3ccccc3)cc2)CC1,inactive
6,CC(O)CNC(=O)C1CCN(Cc2ccc(OCc3ccccc3)cc2)CC1 (stereo unspecified),inactive
7,COC(=O)c1ccc(COc2ccc(C)cc2[N+](=O)[O-])o1,inactive
8,Cc1ccccc1NC(=O)Cc1nc(COC(=O)c2ccc(S(C)(=O)=O)c([N+](=O)[O-])c2)cs1,inactive
9,Cc1ccc(-c2n[nH]c(=O)c3ccccc23)cc1S(=O)(=O)NCC1CCCO1 (stereo unspecified),inactive
10,C=CCNC(=O)Cn1nnc(-c2ccc(-c3ccc(OC)cc3)cc2)n1,inactive
11,O=C(N/N=C/C=C/c1ccccc1)c1ccccn1,inactive
12,Cc1ccc(-c2cn3nc(C)c(C)nc3n2)cc1,inactive
13,Cc1ccc2oc(Nc3nc(C)c(C)c(C)n3)nc2c1,inactive
14,C=C1C(=O)C2=CC1CCC(=O)C1(C)CCC(OC(C)=O)C(C)(C)C1CC2O (stereo unspecified),inactive
15,O=C(NC(=S)Nc1ccccn1)c1cccc([N+](=O)[O-])c1,inactive
16,N/C(=N\OC(=O)c1ccccc1Cl)c1cccc([N+](=O)[O-])c1,inactive
17,COC(=O)c1ccc(Nc2cc(C)nc3ccc(C)cc23)cc1,inactive
18,CCOc1ccc2nc(C)cc(Nc3cccc([N+](=O)[O-])c3)c2c1,inactive
19,Clc1ccc(-c2c[n+](Cc3cccc(Cl)c3)c3n2CCC3)cc1,inactive
20,O=c1c2ccccc2cnn1CCOc1ccccc1,inactive
21,O=[N+]([O-])c1cc(C(F)(F)F)ccc1NCCc1ccccn1,inactive
22,CS(=O)(=O)c1ccc(C(=O)OCC(=O)NCc2cccs2)cc1[N+](=O)[O-],inactive
23,CS(=O)(=O)c1ccc2nc(NC(=O)c3ccccc3)sc2c1,inactive
24,O=C(O)c1cccc(NC(=O)c2cccc(NC(=O)C3CCCO3)c2)c1 (stereo unspecified),inactive

row,Compound,outcome
1,Cc1ccc(C(=O)N/N=C\c2ccc([N+](=O)[O-])s2)cn1,inactive
2,O=C(N/N=C/c1ccc([N+](=O)[O-])s1)c1ccccc1,inactive
3,C=C1CCC[C@]2(C)C[C@H]3OC(=O)C(CN4CCCCC4CO)[C@H]3CC12 (stereo partly specified),inactive
4,COc1cc(SC)ccc1C(=O)Nc1ncc(C)s1,inactive
5,O=C(NCc1ccccc1)C(=O)Nc1cccc(C(=O)O)c1,inactive
6,CC(C)(C)c1cc(NCCCn2ccnc2)n2ncc(-c3ccccc3)c2n1,inactive
7,Nc1ccc(-c2nc3c(Cl)cc(N)cc3[nH]2)cc1,inactive
8,Cc1c(C#N)c(O)n(CCO)c(=O)c1N=Nc1ccc2c(c1)COC2=O,inactive
9,CCN(CC)c1ccc(/C=N/NC(=O)c2cccc(S(=O)(=O)N3CCOCC3)c2)c(O)c1,inactive
10,CCSc1nnc(NC(=O)C2CCCCC2)s1,inactive
11,O=C(CCl)N(Cc1cc(=O)[nH]c2ccccc12)c1ccccc1,inactive
12,O=C(CCl)N(c1ccccc1)c1c[nH]c2ccccc12,inactive
13,Fc1ccccc1-c1nc(-c2ccncc2)no1,inactive
14,Clc1cccc(-c2nc(-c3ccccn3)no2)c1,inactive
15,Clc1ccccc1CSc1nnc(-c2ccncc2)o1,inactive
16,CCOc1ccc(N(CC(=O)Nc2ccc(OC)cc2)S(C)(=O)=O)cc1,inactive
17,CCC(=O)Nc1cc2nn(-c3ccc(C)cc3)nc2cc1C,inactive
18,CC(=O)SC(C[N+](=O)[O-])c1cn(C(C)=O)c2ccccc12 (stereo unspecified),inactive
19,CC1Cc2ccccc2N1C(=O)c1ccc(Br)o1 (stereo unspecified),inactive
20,CCOC(=O)/C=c1/s/c(=C/c2ccc3cc(OC)ccc3c2)c(=O)n1CC(=O)NCC1CCCO1 (stereo unspecified),inactive
